What was measured:
Assay in all cases: log2 ratio of Biotin-Ahx-Ub-VS probe labelling (fragment/DMSO); higher = less target engagement (more negative = stronger competition), active = hit call of the paper (q ≤ 0.05, log2 ratio ≤ -1)
Details in all cases: compound concentration: 200 uM; treatment time: 3 h
[1] = biological target: T1, USP42 (UniProt Q9H9J4)
T1 sequence (whole entry): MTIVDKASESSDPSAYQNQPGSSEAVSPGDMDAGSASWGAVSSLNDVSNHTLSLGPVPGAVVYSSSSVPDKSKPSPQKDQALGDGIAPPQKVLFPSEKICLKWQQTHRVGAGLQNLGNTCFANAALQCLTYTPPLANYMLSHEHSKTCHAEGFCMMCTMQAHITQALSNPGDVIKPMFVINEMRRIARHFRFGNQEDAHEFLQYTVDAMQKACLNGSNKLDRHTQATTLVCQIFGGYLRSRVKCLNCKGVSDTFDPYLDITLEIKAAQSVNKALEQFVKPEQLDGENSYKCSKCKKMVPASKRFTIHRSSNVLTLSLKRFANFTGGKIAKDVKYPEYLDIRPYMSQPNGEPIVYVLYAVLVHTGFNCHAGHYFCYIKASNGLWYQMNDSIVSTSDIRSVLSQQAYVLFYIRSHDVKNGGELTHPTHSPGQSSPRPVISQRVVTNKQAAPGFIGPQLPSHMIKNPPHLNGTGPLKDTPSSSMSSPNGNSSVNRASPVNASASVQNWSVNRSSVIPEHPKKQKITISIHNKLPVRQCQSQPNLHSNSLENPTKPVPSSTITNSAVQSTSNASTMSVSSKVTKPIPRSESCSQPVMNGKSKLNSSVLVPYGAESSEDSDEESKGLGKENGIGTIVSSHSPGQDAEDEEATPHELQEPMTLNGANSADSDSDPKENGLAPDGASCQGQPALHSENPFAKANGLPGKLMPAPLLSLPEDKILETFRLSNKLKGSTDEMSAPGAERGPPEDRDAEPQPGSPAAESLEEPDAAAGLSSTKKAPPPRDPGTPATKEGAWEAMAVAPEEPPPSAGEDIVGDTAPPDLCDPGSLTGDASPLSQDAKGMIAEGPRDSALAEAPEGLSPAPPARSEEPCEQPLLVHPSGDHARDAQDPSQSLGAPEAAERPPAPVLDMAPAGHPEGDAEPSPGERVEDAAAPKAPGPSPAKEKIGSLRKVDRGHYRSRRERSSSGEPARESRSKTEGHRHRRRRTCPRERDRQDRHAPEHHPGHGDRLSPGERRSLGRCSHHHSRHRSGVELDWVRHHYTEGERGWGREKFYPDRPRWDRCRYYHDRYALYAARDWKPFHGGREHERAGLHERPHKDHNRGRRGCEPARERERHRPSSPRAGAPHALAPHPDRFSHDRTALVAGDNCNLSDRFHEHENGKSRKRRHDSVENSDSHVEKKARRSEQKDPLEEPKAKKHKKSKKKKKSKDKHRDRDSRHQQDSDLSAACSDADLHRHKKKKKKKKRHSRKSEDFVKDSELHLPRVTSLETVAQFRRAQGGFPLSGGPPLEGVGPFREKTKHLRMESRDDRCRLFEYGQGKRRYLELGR
Outline: (§1)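 The table lists average log2 ratios of fragment over vehicle, from an unpaired t-test on global-median-normalised Spectronaut label-free quantities. Proteins with ≥2 unique peptides were used. Samples were HEK293T lysate (495 µg) treated in triplicate with fragment at 200 µM or vehicle for 3 h, then with Biotin-Ahx-Ub-VS (0.5 µM final) for 1 h, with labelled DUBs NeutrAvidin-enriched and run by diaPASEF LC-MS/MS.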

[2] = biological target: USP46 (UniProt P62068)
Chain of USP46 (P62068 whole entry): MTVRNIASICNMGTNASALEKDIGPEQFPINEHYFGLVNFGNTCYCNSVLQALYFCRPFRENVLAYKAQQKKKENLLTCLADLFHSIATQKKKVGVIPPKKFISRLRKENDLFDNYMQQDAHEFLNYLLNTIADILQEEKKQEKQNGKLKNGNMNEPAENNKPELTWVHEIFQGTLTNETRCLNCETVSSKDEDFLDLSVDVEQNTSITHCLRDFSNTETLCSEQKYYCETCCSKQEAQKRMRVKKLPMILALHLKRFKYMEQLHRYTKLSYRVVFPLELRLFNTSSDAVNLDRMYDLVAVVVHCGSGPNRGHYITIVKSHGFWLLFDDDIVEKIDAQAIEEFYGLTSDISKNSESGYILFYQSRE
Outline: as §1

[3] = biological target: T2, USP47 (UniProt Q96K76)
T2 sequence (whole entry): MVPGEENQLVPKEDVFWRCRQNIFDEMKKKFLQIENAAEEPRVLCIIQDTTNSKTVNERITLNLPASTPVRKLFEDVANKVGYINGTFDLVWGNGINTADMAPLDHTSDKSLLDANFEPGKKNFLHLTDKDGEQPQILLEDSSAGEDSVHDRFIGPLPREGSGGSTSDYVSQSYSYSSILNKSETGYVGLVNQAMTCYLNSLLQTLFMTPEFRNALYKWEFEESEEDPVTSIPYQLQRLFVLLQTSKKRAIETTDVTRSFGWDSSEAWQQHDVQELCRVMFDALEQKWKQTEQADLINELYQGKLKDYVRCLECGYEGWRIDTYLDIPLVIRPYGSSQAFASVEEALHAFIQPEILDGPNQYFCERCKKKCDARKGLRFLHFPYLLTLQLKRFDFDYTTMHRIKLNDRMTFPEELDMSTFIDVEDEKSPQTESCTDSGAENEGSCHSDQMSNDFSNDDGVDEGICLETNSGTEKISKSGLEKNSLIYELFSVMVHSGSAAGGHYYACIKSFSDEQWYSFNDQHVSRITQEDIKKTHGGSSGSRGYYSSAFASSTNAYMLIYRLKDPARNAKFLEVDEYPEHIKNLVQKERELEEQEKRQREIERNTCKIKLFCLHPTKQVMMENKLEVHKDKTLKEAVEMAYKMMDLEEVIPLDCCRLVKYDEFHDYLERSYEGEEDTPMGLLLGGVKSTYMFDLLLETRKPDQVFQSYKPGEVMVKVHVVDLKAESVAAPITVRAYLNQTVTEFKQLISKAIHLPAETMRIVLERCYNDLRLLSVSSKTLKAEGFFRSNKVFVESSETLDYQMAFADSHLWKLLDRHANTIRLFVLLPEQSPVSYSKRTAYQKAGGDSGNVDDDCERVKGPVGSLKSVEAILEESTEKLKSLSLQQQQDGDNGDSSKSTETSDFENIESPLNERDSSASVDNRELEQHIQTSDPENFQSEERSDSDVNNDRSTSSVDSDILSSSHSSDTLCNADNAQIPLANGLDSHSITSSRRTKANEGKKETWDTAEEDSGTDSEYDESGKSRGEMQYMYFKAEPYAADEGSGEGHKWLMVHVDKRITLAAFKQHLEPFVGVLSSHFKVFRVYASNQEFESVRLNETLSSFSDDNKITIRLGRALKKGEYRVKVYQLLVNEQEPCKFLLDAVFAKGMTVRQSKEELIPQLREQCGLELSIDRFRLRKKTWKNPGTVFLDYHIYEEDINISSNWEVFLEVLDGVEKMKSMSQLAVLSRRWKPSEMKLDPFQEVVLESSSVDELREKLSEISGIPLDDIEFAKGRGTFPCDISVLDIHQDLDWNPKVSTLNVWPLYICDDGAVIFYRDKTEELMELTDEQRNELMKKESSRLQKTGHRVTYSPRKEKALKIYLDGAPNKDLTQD
Outline: as §1

[4] = biological target: T3, USP48 (UniProt Q86UV5)
T3 sequence (whole entry): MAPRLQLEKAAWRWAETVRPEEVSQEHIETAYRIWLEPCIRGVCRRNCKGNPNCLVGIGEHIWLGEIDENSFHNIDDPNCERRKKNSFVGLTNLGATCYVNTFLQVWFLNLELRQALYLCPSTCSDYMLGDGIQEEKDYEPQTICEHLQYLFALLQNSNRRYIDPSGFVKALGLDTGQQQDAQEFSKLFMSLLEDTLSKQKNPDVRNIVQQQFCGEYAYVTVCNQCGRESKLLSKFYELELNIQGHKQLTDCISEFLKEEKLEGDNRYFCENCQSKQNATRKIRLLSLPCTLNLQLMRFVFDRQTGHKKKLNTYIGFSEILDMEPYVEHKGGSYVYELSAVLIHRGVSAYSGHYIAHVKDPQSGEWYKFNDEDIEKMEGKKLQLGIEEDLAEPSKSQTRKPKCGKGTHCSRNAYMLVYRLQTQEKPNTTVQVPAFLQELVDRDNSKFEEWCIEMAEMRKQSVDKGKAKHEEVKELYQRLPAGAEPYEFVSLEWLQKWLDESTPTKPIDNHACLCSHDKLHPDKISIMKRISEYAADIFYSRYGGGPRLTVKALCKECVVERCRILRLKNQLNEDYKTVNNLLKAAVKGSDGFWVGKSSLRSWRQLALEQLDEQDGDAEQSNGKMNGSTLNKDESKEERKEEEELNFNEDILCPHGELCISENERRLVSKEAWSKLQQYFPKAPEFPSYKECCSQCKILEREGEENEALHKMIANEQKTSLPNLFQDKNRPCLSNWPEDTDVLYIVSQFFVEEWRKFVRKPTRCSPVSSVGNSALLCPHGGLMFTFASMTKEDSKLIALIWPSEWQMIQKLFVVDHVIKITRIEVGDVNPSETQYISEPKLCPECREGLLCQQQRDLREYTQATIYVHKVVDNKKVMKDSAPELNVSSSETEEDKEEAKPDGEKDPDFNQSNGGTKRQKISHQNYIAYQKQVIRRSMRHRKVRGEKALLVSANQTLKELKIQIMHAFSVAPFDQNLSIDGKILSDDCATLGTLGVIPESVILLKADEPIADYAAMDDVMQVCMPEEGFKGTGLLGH
Outline: as §1

[5] = biological target: T4, USP5 (UniProt P45974)
T4 sequence (whole entry): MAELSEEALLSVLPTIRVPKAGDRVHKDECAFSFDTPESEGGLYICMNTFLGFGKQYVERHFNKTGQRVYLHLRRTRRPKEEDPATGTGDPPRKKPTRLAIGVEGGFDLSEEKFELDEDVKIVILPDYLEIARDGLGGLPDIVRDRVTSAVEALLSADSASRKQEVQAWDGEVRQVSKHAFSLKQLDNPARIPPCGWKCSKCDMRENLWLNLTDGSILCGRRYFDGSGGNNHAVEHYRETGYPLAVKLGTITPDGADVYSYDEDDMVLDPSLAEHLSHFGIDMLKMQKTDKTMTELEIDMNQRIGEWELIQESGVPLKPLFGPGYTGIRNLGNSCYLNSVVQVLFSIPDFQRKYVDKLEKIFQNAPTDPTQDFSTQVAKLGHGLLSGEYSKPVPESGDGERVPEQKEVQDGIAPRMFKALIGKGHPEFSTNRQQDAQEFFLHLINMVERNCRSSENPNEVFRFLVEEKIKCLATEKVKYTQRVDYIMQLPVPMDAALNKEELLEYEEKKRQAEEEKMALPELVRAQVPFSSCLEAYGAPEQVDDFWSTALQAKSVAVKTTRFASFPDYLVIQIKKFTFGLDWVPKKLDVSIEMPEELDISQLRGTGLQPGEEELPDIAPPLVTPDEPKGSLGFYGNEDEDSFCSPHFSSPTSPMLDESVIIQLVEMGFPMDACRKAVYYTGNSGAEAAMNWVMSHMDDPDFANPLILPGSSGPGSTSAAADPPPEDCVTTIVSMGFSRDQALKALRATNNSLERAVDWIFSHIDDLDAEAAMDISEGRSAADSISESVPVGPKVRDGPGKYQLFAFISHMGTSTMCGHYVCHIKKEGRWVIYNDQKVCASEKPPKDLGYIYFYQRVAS
Outline: as §1

[6] = biological target: USP54 (UniProt Q70EL1)
Chain of USP54 (Q70EL1 whole entry): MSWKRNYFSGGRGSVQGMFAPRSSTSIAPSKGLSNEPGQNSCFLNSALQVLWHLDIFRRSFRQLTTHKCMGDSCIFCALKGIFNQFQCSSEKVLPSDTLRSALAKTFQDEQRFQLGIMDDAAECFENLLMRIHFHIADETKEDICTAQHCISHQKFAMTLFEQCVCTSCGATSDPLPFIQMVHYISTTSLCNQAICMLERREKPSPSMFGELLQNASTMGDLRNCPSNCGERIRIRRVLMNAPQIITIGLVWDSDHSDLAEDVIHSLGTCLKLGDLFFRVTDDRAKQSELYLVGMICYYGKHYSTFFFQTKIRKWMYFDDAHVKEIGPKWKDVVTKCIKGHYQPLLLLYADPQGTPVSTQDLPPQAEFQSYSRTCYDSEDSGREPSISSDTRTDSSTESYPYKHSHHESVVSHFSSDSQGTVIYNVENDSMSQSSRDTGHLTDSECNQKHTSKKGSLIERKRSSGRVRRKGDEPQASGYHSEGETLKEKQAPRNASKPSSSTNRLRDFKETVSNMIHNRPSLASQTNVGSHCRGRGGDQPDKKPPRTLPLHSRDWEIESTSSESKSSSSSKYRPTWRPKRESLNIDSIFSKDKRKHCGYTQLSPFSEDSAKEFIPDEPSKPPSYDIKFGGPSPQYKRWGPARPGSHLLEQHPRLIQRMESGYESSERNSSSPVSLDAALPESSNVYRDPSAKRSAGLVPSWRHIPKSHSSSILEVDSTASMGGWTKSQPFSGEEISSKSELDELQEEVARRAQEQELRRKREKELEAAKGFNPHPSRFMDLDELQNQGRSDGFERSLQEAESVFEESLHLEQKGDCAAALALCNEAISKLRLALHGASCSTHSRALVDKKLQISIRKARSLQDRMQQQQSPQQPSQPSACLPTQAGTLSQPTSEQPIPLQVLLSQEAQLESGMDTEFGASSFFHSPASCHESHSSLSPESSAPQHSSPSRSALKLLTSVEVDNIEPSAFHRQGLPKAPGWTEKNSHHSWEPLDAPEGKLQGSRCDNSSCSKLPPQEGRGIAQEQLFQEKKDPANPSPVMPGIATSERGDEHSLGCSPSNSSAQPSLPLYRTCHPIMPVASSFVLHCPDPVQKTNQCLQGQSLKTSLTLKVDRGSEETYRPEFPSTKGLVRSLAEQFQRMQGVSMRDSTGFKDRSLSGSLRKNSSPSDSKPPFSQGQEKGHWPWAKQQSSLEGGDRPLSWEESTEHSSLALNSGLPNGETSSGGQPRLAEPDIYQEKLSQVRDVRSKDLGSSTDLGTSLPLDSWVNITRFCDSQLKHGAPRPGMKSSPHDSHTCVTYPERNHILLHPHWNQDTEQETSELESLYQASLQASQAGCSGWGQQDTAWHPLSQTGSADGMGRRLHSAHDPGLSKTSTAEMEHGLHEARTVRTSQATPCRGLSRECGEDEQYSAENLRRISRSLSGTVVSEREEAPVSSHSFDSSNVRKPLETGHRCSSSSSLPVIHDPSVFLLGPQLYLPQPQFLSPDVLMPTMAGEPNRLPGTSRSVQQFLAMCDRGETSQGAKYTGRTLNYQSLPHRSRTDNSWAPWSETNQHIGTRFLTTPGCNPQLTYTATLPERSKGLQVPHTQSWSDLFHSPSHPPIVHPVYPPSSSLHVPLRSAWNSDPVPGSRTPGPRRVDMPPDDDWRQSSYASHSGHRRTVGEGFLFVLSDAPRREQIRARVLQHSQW
Outline: as §1

[7] = biological target: USP7 (UniProt Q93009)
Chain of USP7 (Q93009 whole entry, looked up): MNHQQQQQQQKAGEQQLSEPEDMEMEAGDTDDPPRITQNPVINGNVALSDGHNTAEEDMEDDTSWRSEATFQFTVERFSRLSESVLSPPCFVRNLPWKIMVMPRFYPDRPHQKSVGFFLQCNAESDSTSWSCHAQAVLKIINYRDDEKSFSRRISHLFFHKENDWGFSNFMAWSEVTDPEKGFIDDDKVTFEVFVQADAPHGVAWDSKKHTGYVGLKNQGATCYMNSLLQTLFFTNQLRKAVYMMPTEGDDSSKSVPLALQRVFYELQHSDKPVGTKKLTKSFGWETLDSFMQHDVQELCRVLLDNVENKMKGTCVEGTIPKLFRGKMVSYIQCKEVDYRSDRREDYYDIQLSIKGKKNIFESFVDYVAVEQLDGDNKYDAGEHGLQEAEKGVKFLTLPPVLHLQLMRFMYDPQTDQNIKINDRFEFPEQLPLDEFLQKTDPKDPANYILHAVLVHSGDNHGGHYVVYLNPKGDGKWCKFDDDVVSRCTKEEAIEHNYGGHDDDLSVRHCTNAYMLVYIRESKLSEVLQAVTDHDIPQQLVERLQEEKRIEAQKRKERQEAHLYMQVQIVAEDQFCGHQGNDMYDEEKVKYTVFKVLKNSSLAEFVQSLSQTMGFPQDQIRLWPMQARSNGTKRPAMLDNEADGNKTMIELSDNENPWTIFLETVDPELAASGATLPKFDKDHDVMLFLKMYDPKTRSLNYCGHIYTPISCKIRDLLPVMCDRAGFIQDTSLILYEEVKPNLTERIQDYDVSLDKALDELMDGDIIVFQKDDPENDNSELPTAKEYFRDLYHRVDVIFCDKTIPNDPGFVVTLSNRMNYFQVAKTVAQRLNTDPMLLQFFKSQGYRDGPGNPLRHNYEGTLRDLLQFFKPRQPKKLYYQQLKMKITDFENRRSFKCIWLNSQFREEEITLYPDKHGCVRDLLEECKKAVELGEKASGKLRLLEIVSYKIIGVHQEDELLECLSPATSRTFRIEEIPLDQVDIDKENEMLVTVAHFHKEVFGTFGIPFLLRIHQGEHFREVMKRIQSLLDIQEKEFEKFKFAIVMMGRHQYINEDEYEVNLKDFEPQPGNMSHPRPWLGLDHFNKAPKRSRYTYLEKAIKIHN
Outline: as §1

[8] = biological target: T5, USP8 (UniProt P40818)
T5 sequence (whole entry): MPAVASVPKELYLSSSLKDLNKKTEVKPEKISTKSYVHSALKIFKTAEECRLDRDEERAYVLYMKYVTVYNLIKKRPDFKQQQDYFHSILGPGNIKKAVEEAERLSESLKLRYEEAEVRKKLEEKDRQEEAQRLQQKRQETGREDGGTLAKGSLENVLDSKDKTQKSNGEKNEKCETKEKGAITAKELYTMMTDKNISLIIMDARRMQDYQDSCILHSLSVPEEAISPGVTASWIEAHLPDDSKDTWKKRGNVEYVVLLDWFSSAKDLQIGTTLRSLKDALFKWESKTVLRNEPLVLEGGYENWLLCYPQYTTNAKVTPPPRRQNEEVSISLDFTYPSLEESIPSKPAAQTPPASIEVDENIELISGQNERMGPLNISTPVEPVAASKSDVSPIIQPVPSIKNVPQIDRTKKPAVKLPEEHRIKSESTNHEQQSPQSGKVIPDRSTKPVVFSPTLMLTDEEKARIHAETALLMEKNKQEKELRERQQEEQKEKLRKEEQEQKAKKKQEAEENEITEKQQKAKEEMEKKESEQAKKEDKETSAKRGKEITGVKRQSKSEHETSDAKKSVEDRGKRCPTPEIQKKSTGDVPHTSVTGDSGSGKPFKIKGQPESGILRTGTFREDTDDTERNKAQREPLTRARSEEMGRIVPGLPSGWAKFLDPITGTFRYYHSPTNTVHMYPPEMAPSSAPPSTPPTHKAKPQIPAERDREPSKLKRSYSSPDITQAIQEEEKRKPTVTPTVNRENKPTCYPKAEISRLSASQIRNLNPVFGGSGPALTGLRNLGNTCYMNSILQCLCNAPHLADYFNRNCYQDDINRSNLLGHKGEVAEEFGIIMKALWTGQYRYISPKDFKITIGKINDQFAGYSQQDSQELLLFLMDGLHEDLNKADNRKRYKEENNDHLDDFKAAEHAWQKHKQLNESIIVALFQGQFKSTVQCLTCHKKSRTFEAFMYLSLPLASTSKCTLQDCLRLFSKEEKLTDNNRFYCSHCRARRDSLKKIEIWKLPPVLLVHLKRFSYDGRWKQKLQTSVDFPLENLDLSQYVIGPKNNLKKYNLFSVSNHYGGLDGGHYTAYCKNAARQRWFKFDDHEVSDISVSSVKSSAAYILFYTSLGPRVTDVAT
Outline: as §1

[9] = biological target: USP9X (UniProt Q93008)
Outline: as §1

[10] = biological target: UniProt O00487
Chain of UniProt O00487 (O00487 whole entry): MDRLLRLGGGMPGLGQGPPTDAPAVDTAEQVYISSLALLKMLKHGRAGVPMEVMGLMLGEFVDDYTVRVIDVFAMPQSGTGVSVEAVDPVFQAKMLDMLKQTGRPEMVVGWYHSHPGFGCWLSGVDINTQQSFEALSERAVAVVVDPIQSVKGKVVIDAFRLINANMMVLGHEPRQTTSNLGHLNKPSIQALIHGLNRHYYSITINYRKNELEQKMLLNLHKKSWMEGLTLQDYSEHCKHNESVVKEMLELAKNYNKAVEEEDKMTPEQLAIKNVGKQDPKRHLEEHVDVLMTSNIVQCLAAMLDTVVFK
Outline: as §1

Measured: log2 ratio of Biotin-Ahx-Ub-VS probe labelling

Cc1ccccc1C1(CNC(=O)CCl)CCOCC1
inactive: [1] -0.0942 | [2] 0.0453 | [3] -0.619 | [4] -0.295 | [5] 0.17 | [6] 0.35 | [7] -0.102 | [8] -0.0708 | [9] -0.0641 | [10] -0.115

— the supplement of paper PMC11732987, “Enantioselective OTUD7B fragment discovery through chemoproteomics screening and high-throughput optimisation” (Communications Chemistry, 2025)
